According to PubChem BioAssay AID540308 (The Scripps Research Institute Molecular Screening Center, 2011):
In all, about 360,000 compounds went through this assay and about 3,500 (0.97%) were called active. The sample holds actives, similar compounds and a random draw of the others, so the mix is not that of the screen.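 Rule for the calls: active = activation above a per-plate cutoff, the mean activation of sample wells on that plate plus 3 SD (cut at about 8% in these data); inactive = the rest.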

Target: Melanocortin receptor 4 (Homo sapiens) (UniProt P32245)
Sequence (P32245 whole entry, looked up): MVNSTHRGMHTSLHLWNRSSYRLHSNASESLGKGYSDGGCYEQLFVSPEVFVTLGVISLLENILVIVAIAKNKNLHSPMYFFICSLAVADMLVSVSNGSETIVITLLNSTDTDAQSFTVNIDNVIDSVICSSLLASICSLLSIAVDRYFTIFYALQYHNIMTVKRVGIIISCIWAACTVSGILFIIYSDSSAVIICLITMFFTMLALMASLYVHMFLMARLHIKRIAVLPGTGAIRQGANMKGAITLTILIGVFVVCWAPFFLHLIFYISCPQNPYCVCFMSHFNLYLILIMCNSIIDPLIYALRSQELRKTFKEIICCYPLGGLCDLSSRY
Assay: MC4R agonists recruiting beta-arrestin, primary screen, cell-based, luminescence, agonist arm of biased-ligand search (AID 540308)
Settings: U2OS MC4R beta-arrestin complementation, at 8.9 µM, stronger effect = higher value, percent of melanotan II response, DMSO zero

Row | SMILES | activation
1 | Cc1nc2c(OCC(=O)C(C)(C)C)cccn2c1N(C)Cc1cccs1 | -0.1% (inactive)
2 | CC(C)OC(=O)c1ccc(NCc2cc(O)ccc2O)cc1Cl | -0.65% (inactive)
3 | CC(=O)Oc1ccc(NC(=O)CCC2CCCCC2)c(C(=O)O)c1 | 0.62% (inactive)
4 | O=C(/C=C/c1ccccc1)Nc1nnc(SCC(=O)c2ccc3ccccc3c2)s1 | -0.51% (inactive)
5 | CCCNC(=O)c1cc(C2CCCN(C(=O)c3ccc4c(c3)CCO4)C2)on1 (stereo unspecified) | -0.64% (inactive)
6 | Cc1ccccc1N/N=C/c1ccc(N2CCOCC2)cc1 | -1.27% (inactive)
7 | Cc1cc(=O)oc2c3c(cc(OCC(=O)NCC(O)c4ccccc4)c12)OC(C)(C)CC3 (stereo unspecified) | 2.2% (inactive)
8 | CCNC(=O)C1(C)CCN(Cc2ccc(C(=O)OCC)o2)C1 (stereo unspecified) | -1.16% (inactive)
9 | COC(=O)c1ccc(Sc2ccc(F)cc2)c(N)c1 | -1.17% (inactive)
10 | CC(C)Nc1nc(NCCOc2ccccc2Cl)c2sccc2n1 | -1.08% (inactive)
11 | O=C(NCc1ccccc1Cl)c1csc([C@@H]2O[C@H](CO)[C@@H](O)[C@H]2O)n1 | -0.25% (inactive)
12 | NC(Cc1ccccc1)c1csc(Nc2cc(Oc3ccccc3)ncn2)n1 (stereo unspecified) | 4.18% (inactive)
13 | COc1c(Cl)cc(C(=O)Nc2ccc(Cl)cn2)cc1Cl | 10.6% (active)
14 | COc1cccc2cc(-c3cc(=O)oc4cc(C)c(O)cc34)oc12 | 1.6% (inactive)
15 | Cc1csc(NC(=O)c2ccc(-c3ccc(Cl)cc3Cl)o2)n1 | 12.6% (active)
16 | CCN(CC)CCN(C(=O)c1ccc2c(c1)CCCC2)c1nc2c(OC)cccc2s1 | 5.13% (inactive)
17 | CCN(c1ccccc1)S(=O)(=O)c1ccc(C(=O)Nc2nccs2)cc1 | 8.9% (active)
18 | CCc1nc2c(OCCOc3ccccc3)cccn2c1N(C)C(=O)c1ccc(OC)cc1 | -0.76% (inactive)
19 | Cc1ccc(NC(=O)CCNS(=O)(=O)c2ccc3c(c2)oc(=O)n3C)cc1C | -0.21% (inactive)
20 | Cc1cc(C(=O)N2CCCC2(C)C(=O)O)c(C)o1 (stereo unspecified) | -0.89% (inactive)
21 | COc1ccc(-c2noc(COc3ccc(Cl)c(C)c3)n2)cc1 | 9.56% (active)
22 | CC1(C(=O)NCc2ccc3c(c2)OCO3)CCN1C(=O)Cc1cccs1 (stereo unspecified) | 0.72% (inactive)
23 | COC(=O)c1c(C)[nH]c(C(=O)/C=C/c2ccc(Cl)cc2)c1C | 30.6% (active)

Row | SMILES | activation
24 | O=C(CCCCCN1C(=O)c2cccc3cccc(c23)C1=O)NCc1ccco1 | 19.2% (active)
25 | O=C(CCCn1c(SCC(=O)c2ccc(F)cc2)nc2ccccc2c1=O)NCc1ccco1 | 29.6% (active)
26 | O=C(CN1C(=O)/C(=C\c2ccccc2F)SC1=S)Nc1nc2ccccc2s1 | 0.77% (inactive)
27 | CC(=O)Nc1ccc(-c2csc(NC(=O)Nc3ccccc3)n2)cc1 | 11% (active)
28 | CCc1nc2ccc(C(=O)NCc3ccc(OC)cc3)cn2c1N(CC)Cc1cccc(Br)c1 | -1.05% (inactive)
29 | Cc1ccc(C(=O)Nc2ccc(NC(=O)c3cccs3)cc2)c(C)c1 | 13.3% (active)
30 | Cc1ccc(NC(=S)NC(=O)c2ccc(-c3ccccc3)cc2)cc1 | 8.85% (active)
31 | COc1ccc(CCNC(=O)Nc2ccc3c(c2)c(=O)n(C)n3C)cc1OC | 1.3% (inactive)
32 | CC(C(=O)Nc1ccc(O)c(C(=O)O)c1)N1C(=O)/C(=C/c2cccs2)SC1=S (stereo unspecified) | -1.84% (inactive)
33 | CCc1nc2ccc(C(=O)Nc3cccc(OC)c3)cn2c1N(CCC(C)C)CCN(C)C | 0.02% (inactive)
34 | CC(=O)NN=C(C)c1ccc(NC(=O)C2CC2)cc1 | -0.71% (inactive)
35 | COc1ccc(C(=O)OCC(=O)N2CC(=O)Nc3ccccc32)cc1Br | 0.65% (inactive)
36 | CCOc1ccc(/C=N/NC(=O)C(C)Sc2ccccn2)cc1OCC (stereo unspecified) | 2.39% (inactive)
37 | COc1ccc(CNc2nnnn2C)cc1 | -2.31% (inactive)
38 | CC(=O)Nc1ccc(CNc2nc(NCCN(C)C)nc3cc(-c4ccccc4)sc23)cc1 | 0.89% (inactive)
39 | COc1cccc(CNc2nc3cc(-c4csc5ccccc45)sc3c(=O)n2C)c1 | 6.53% (inactive)
40 | O=C(NC(=S)Nc1cccc2c(O)cccc12)c1cccc(Br)c1 | 30.6% (active)
41 | Cn1c(SCC(=O)Nc2cccc(NC(=O)c3cccs3)c2)nnc1-c1ccncc1 | 0.46% (inactive)
42 | CCCCCC(=O)N1C[C@H](O)[C@@H](n2cc(COC(=O)c3ccccc3)nn2)C[C@@H]1c1ccc(C)cc1 | 0.09% (inactive)
43 | O=C(Nc1nnc(Cc2ccccc2)s1)c1cnccn1 | -0.34% (inactive)
44 | CCc1nc2ccc(C(=O)NC3CCN(Cc4ccccc4)CC3)cn2c1N(C)CCN1CCOCC1 | -0.77% (inactive)
45 | CC1(C(=O)NS(=O)(=O)c2ccccc2)CCN1C(=O)C1CCCCC1 (stereo unspecified) | -1.69% (inactive)
46 | Cc1cccc(CNC(=O)c2sc(=O)n(Cc3ccccc3C)c2C)c1 | 0.16% (inactive)

Row | SMILES | activation
47 | CCCCNc1nc2c(c(=O)n(C)c(=O)n2C)n1Cc1cccc(OC)c1 | -2.77% (inactive)
48 | CC1(C(=O)NS(=O)(=O)c2ccc(C#N)cc2)CCN1C(=O)CC1CCCC1 (stereo unspecified) | -0.26% (inactive)
49 | CCOc1ccc2c(c1)cc(CN(C(=O)CC)C1CCCCC1)c1nnnn12 | 0.48% (inactive)
50 | COc1ccc(C(C)(NC(C)=O)c2nc(-c3ccc(S(C)(=O)=O)cc3)cs2)cc1 (stereo unspecified) | -1.32% (inactive)
51 | CCOC(=O)C1CCCN(C(=O)c2ccc(C)c(F)c2)CC1 (stereo unspecified) | -1.19% (inactive)
52 | Cc1cc(O)ccc1-c1cc(C(=O)NCc2cc(C(F)(F)F)cc(C(F)(F)F)c2)[nH]n1 | 2.75% (inactive)
53 | Cc1ccc(NC(=O)COc2ccc(/C=C3/NC(=O)NC3=O)cc2)cc1 | -1.81% (inactive)
54 | CCCCC(=O)N(C)c1c(CC)nc2c(OCc3ccc(S(C)(=O)=O)cc3)cccn12 | 0.14% (inactive)
55 | COC(=O)c1nc2n(n1)C(c1ccc([N+](=O)[O-])cc1)C(C(=O)Nc1ccc(Cl)cc1)=C(C)N2 (stereo unspecified) | 9.62% (active)
56 | N#CC(=C1CCCC1)c1nc(-c2ccc(Cl)cc2)cs1 | -1.29% (inactive)
57 | CN1CCN(C(=O)c2ccc(-c3cc4nc(NCc5cccnc5)n(C)c(=O)c4s3)cc2)CC1 | -1.19% (inactive)
58 | COc1ccc(CN(Cc2ccc(OC)cc2)C(=O)c2cccs2)cc1 | -3.4% (inactive)
59 | COc1ccc(/C=C2/SC(=O)N(CCCCCC(=O)Nc3ccccc3C(=O)O)C2=S)cc1 | -0.47% (inactive)
60 | CN(C(=O)CN1CCN(c2cc(-c3ccc(OCc4ccccc4)cc3)ncn2)CC1)c1ccccc1 | -0.62% (inactive)
61 | Cc1ccccc1S(=O)(=O)NC(=O)C1(C)CCN1C(=O)Cc1ccc(Cl)cc1Cl (stereo unspecified) | -1.27% (inactive)
62 | Cn1cccc1C(=O)NNC(=O)COc1ccc(Br)cc1 | -1.12% (inactive)
63 | O=C(OC12CC3CC(CC(C3)C1)C2)c1ccc(NCc2cc(O)ccc2O)cc1 | 18.7% (active)
64 | O=C(NCc1cccc(C(F)(F)F)c1)c1ccc2sc(COCCO)nc2c1 | -1.45% (inactive)
65 | Cc1ccc(OCC(=O)Nc2ccc(NC(=O)c3cccs3)cc2)c(C)c1 | 2.63% (inactive)
66 | Cc1cccc2sc(N(CCCN(C)C)C(=O)CCS(=O)(=O)c3ccccc3)nc12 | -2.28% (inactive)
67 | NC(c1ccccc1)c1csc(NC(=O)Nc2cccc(C(F)(F)F)c2)n1 (stereo unspecified) | 7.09% (inactive)
68 | O=C(NCc1cccnc1)c1cccnc1Sc1ccc(Cl)cc1 | 1.65% (inactive)
69 | Cc1ccc(C)c(N2CCN(S(=O)(=O)c3c(C)[nH]c(C)c3C(=O)N3CCCC3)CC2)c1 | -0.89% (inactive)

Row | SMILES | activation
70 | CCCCN(C=O)c1c(CC)nc2c(OCCC3CCCCC3)cccn12 | -0.53% (inactive)
71 | COCCCNC(=O)c1cccc2c(-c3ccc(O)c(OC)c3)coc12 | 0.52% (inactive)
72 | CSc1ccc(CNC(=O)C2(C)CCCN2C)cc1 (stereo unspecified) | 1.3% (inactive)
73 | COc1ccccc1CNC(=O)c1cc(-c2cc(F)ccc2OC)n[nH]1 | 1.31% (inactive)
74 | N#CCC(=O)N/N=C/c1cn(Cc2ccc3ccccc3c2)c2ccccc12 | 11.1% (active)
75 | Cc1ccc(-c2cnc(C(O)c3cccc(C)c3C)[nH]2)cc1 (stereo unspecified) | -0.77% (inactive)
76 | CC1(C(=O)NS(=O)(=O)c2cccc(OC(F)F)c2)CCN1C(=O)COc1ccc(Cl)cc1 (stereo unspecified) | -1.09% (inactive)
77 | CC1(C(=O)NCC2CCOCC2)Cc2c(-c3cccc(C(N)=O)c3)ccnc2O1 (stereo unspecified) | 0.47% (inactive)
78 | COc1ccc(Nc2ncnc3ccc(Br)cc23)c(OC)c1 | 0.1% (inactive)
79 | CCc1nc2c(OCCc3cccc(OC)c3)cccn2c1N(C)C(=O)c1ccc(C)cc1 | -0.79% (inactive)
80 | CC1(C(=O)Nc2cccc(Oc3ccccc3)c2)CCN1Cc1ccccc1Cl (stereo unspecified) | -1.51% (inactive)
81 | O=C(Nc1ccc2oc(-c3ccccc3F)nc2c1)c1ccco1 | -1.85% (inactive)
82 | COc1ccc(Cl)cc1-c1cc(C(=O)Nc2cc(OC)c(OC)c(OC)c2)[nH]n1 | 3.58% (inactive)
83 | CCN(CC)c1ccc(/C=N/NC(=O)CNC(=O)c2cccs2)cc1 | -1.48% (inactive)
84 | Cc1ccc(C)c(C(=O)COC(=O)Cn2[nH]c(=O)c3ccccc3c2=O)c1 | -1.85% (inactive)
85 | CCOC(=O)c1[nH]c2c(c1-c1ccccc1)C(=O)CC(c1ccc(Cl)cc1)C2 (stereo unspecified) | 13.1% (active)
86 | CCN(CC)S(=O)(=O)c1ccc(C)c(NC(=O)COc2ccc(Br)cc2Cl)c1 | 13.4% (active)
87 | CC(=O)c1sc(NC(=O)CCCOc2ccccc2C)nc1C | 9.6% (active)
88 | CCN(C(=O)CSc1nnc(-c2ccncc2)o1)c1ccccc1 | 0.57% (inactive)
89 | CCc1cccc(NC(=S)N(CCN(C)C)C2CCN(C(C)C)CC2)c1 | -0.19% (inactive)
90 | COc1ccc(Cc2nnc(NC(=O)c3ccc(OC)cc3OC)s2)cc1 | 16.6% (active)
91 | Cc1nc(C(F)(F)F)ccc1C(=O)N1CCC1(C)C(=O)NS(=O)(=O)c1ccc(F)cc1F (stereo unspecified) | 1.24% (inactive)
